{"source": "the supplement of paper PMC8387472", "experiment_in_all_cases": "fraction of 1-bp insertions among edited reads; higher = more 1-bp insertion outcomes", "settings_in_all_cases": "mESC; 2uM; 72 h treatment, harvest day 5", "key": {"Pemetrexed": {"compound": "Nc1nc2[nH]cc(CCc3ccc(C(=O)N[C@@H](CCC(=O)O)C(=O)O)cc3)c2c(=O)[nH]1 [Pemetrexed]"}, "[1]": {"compound": "O=C(c1cccc(Cl)c1F)N1CCN(Cc2cccc(Nc3nccs3)n2)CC1"}, "Kenpaullone": {"compound": "O=C1Cc2c([nH]c3ccc(Br)cc23)-c2ccccc2N1 [Kenpaullone]"}, "Genistein": {"compound": "O=c1c(-c2ccc(O)cc2)coc2cc(O)cc(O)c12 [Genistein]"}, "[2]": {"compound": "O=c1cc(N2CCOCC2)oc2c(-c3ccc4c(c3)OCCO4)csc12"}, "Mercaptopurine (6-MP)": {"compound": "S=c1[nH]cnc2nc[nH]c12 [Mercaptopurine (6-MP)]"}, "[3]": {"compound": "S=c1nc[nH]c2nc[nH]c12 [6-Mercaptopurine (6-MP) Monohydrate]"}, "[4]": {"compound": "Nc1ncnc2c1c(-c1cnc3[nH]ccc3c1)nn2C1CCCC1"}}}
{"target": "22.0 (DMSO control at this site: 1-bp insertion 0.573, MH deletion 0.229, edited 0.045) CTGATGGTTGAAGGATTTAGCCGGGGTCCTAGACGCCGGGGTCCTAGACGAAAGGGCCACG", "values": [{"measurement": "fraction of 1-bp insertions among edited reads", "setting": "Pemetrexed", "result": 0.447}, {"measurement": "fraction of 1-bp insertions among edited reads", "setting": "[1]", "result": 0.671}, {"measurement": "fraction of 1-bp insertions among edited reads", "setting": "Kenpaullone", "result": 0.604}, {"measurement": "fraction of 1-bp insertions among edited reads", "setting": "Genistein", "result": 0.595}, {"measurement": "fraction of 1-bp insertions among edited reads", "setting": "[2]", "result": 0.623}, {"measurement": "fraction of 1-bp insertions among edited reads", "setting": "Mercaptopurine (6-MP)", "result": 0.587}, {"measurement": "fraction of 1-bp insertions among edited reads", "setting": "[3]", "result": 0.601}]}
{"target": "0.0 (DMSO control at this site: 1-bp insertion 0.463, MH deletion 0.339, edited 0.14) AGGATTACCGAGACCTACGCGAACCGAAATCGCTGTCCGGTGCGCAAGCAGGGCTGGCGTC", "values": [{"measurement": "fraction of 1-bp insertions among edited reads", "setting": "Pemetrexed", "result": 0.375}, {"measurement": "fraction of 1-bp insertions among edited reads", "setting": "[4]", "result": 0.623}, {"measurement": "fraction of 1-bp insertions among edited reads", "setting": "[1]", "result": 0.624}, {"measurement": "fraction of 1-bp insertions among edited reads", "setting": "Kenpaullone", "result": 0.604}, {"measurement": "fraction of 1-bp insertions among edited reads", "setting": "Genistein", "result": 0.453}, {"measurement": "fraction of 1-bp insertions among edited reads", "setting": "[2]", "result": 0.395}, {"measurement": "fraction of 1-bp insertions among edited reads", "setting": "Mercaptopurine (6-MP)", "result": 0.543}, {"measurement": "fraction of 1-bp insertions among edited reads", "setting": "[3]", "result": 0.518}]}
{"target": "20.0 (DMSO control at this site: 1-bp insertion 0.349, MH deletion 0.138, edited 0.084) TACAGGTGTAGACTGGTTACGTGGCTGCGGAATTGACTGGTTACGTGGCTGCGGAATTTTG", "values": [{"measurement": "fraction of 1-bp insertions among edited reads", "setting": "Pemetrexed", "result": 0.22}, {"measurement": "fraction of 1-bp insertions among edited reads", "setting": "[4]", "result": 0.456}, {"measurement": "fraction of 1-bp insertions among edited reads", "setting": "[1]", "result": 0.453}, {"measurement": "fraction of 1-bp insertions among edited reads", "setting": "Kenpaullone", "result": 0.429}, {"measurement": "fraction of 1-bp insertions among edited reads", "setting": "Genistein", "result": 0.278}, {"measurement": "fraction of 1-bp insertions among edited reads", "setting": "[2]", "result": 0.203}, {"measurement": "fraction of 1-bp insertions among edited reads", "setting": "Mercaptopurine (6-MP)", "result": 0.376}, {"measurement": "fraction of 1-bp insertions among edited reads", "setting": "[3]", "result": 0.22}]}
{"target": "7.0 (DMSO control at this site: 1-bp insertion 0.128, MH deletion 0.374, edited 0.098) TACTCAACCGAGACCTACGCGAACCGAAATCGTATGCCGGTGCGCAAGCAGGGCTGGCGTC", "values": [{"measurement": "fraction of 1-bp insertions among edited reads", "setting": "Pemetrexed", "result": 0.0646}, {"measurement": "fraction of 1-bp insertions among edited reads", "setting": "[4]", "result": 0.128}, {"measurement": "fraction of 1-bp insertions among edited reads", "setting": "[1]", "result": 0.15}, {"measurement": "fraction of 1-bp insertions among edited reads", "setting": "Kenpaullone", "result": 0.156}, {"measurement": "fraction of 1-bp insertions among edited reads", "setting": "Genistein", "result": 0.12}, {"measurement": "fraction of 1-bp insertions among edited reads", "setting": "[2]", "result": 0.16}, {"measurement": "fraction of 1-bp insertions among edited reads", "setting": "Mercaptopurine (6-MP)", "result": 0.145}, {"measurement": "fraction of 1-bp insertions among edited reads", "setting": "[3]", "result": 0.197}]}
{"target": "33.0 (DMSO control at this site: 1-bp insertion 0.008, MH deletion 0.771, edited 0.112) CATTAAGAGCAGCTGCCGGCCCCCAAGTGGACAGAGCTGGCCCTGCTGATTCAACAGTGCA", "values": [{"measurement": "fraction of 1-bp insertions among edited reads", "setting": "Pemetrexed", "result": 0.0161}, {"measurement": "fraction of 1-bp insertions among edited reads", "setting": "[4]", "result": 0.0263}, {"measurement": "fraction of 1-bp insertions among edited reads", "setting": "[1]", "result": 0.0349}, {"measurement": "fraction of 1-bp insertions among edited reads", "setting": "Kenpaullone", "result": 0.0243}, {"measurement": "fraction of 1-bp insertions among edited reads", "setting": "Genistein", "result": 0.0314}, {"measurement": "fraction of 1-bp insertions among edited reads", "setting": "[2]", "result": 0.0159}, {"measurement": "fraction of 1-bp insertions among edited reads", "setting": "Mercaptopurine (6-MP)", "result": 0.0358}, {"measurement": "fraction of 1-bp insertions among edited reads", "setting": "[3]", "result": 0.0255}]}
{"target": "32.0 (DMSO control at this site: 1-bp insertion 0.03, MH deletion 0.85, edited 0.898) AGAAGTCCAGGATCAGGGGGACTGGGGTCGGGAGGGTGGGGCAGGAAGGAAGCCAGAATCA", "values": [{"measurement": "fraction of 1-bp insertions among edited reads", "setting": "Pemetrexed", "result": 0.0205}, {"measurement": "fraction of 1-bp insertions among edited reads", "setting": "[4]", "result": 0.0205}, {"measurement": "fraction of 1-bp insertions among edited reads", "setting": "[1]", "result": 0.0247}, {"measurement": "fraction of 1-bp insertions among edited reads", "setting": "Kenpaullone", "result": 0.0214}, {"measurement": "fraction of 1-bp insertions among edited reads", "setting": "Genistein", "result": 0.0197}, {"measurement": "fraction of 1-bp insertions among edited reads", "setting": "[2]", "result": 0.0144}, {"measurement": "fraction of 1-bp insertions among edited reads", "setting": "Mercaptopurine (6-MP)", "result": 0.0169}, {"measurement": "fraction of 1-bp insertions among edited reads", "setting": "[3]", "result": 0.0198}]}
{"target": "23.0 AGAACAAAGCGCTCATATAACGATATGGGGGGTTATGGGGGGTTGAATTGCTTCAGCACGA", "values": [{"measurement": "fraction of 1-bp insertions among edited reads", "setting": "[1]", "result": 0.008}]}
{"target": "42.0 (DMSO control at this site: 1-bp insertion 0.145, MH deletion 0.655, edited 0.132) GGGCTAAACCTATGAGCACAGTAGAACTAAGGGTGGGTGGTGTAGCTAAAGAACTTGACCA", "values": [{"measurement": "fraction of 1-bp insertions among edited reads", "setting": "Pemetrexed", "result": 0.118}, {"measurement": "fraction of 1-bp insertions among edited reads", "setting": "[4]", "result": 0.246}, {"measurement": "fraction of 1-bp insertions among edited reads", "setting": "[1]", "result": 0.201}, {"measurement": "fraction of 1-bp insertions among edited reads", "setting": "Kenpaullone", "result": 0.21}, {"measurement": "fraction of 1-bp insertions among edited reads", "setting": "Genistein", "result": 0.144}, {"measurement": "fraction of 1-bp insertions among edited reads", "setting": "[2]", "result": 0.141}, {"measurement": "fraction of 1-bp insertions among edited reads", "setting": "Mercaptopurine (6-MP)", "result": 0.181}, {"measurement": "fraction of 1-bp insertions among edited reads", "setting": "[3]", "result": 0.198}]}
{"target": "5.0 (DMSO control at this site: 1-bp insertion 0.214, MH deletion 0.567, edited 0.105) CGCTGACCCGAGACCTACGCGAACCGAAATCGGCGACCGGTGCGCAAGCAGGGCTGGCGTC", "values": [{"measurement": "fraction of 1-bp insertions among edited reads", "setting": "Pemetrexed", "result": 0.184}, {"measurement": "fraction of 1-bp insertions among edited reads", "setting": "[4]", "result": 0.293}, {"measurement": "fraction of 1-bp insertions among edited reads", "setting": "[1]", "result": 0.277}, {"measurement": "fraction of 1-bp insertions among edited reads", "setting": "Kenpaullone", "result": 0.277}, {"measurement": "fraction of 1-bp insertions among edited reads", "setting": "Genistein", "result": 0.203}, {"measurement": "fraction of 1-bp insertions among edited reads", "setting": "[2]", "result": 0.187}, {"measurement": "fraction of 1-bp insertions among edited reads", "setting": "Mercaptopurine (6-MP)", "result": 0.27}, {"measurement": "fraction of 1-bp insertions among edited reads", "setting": "[3]", "result": 0.272}]}
{"target": "43.0 (DMSO control at this site: 1-bp insertion 0.134, MH deletion 0.714, edited 0.104) AGTTTAACTTACTCCGGCCAAAAAAGAACTGCACCTCTGGAGCGGGTTAGTGGTGGTGGTA", "values": [{"measurement": "fraction of 1-bp insertions among edited reads", "setting": "Pemetrexed", "result": 0.101}, {"measurement": "fraction of 1-bp insertions among edited reads", "setting": "[4]", "result": 0.0907}, {"measurement": "fraction of 1-bp insertions among edited reads", "setting": "[1]", "result": 0.0417}, {"measurement": "fraction of 1-bp insertions among edited reads", "setting": "Kenpaullone", "result": 0.058}, {"measurement": "fraction of 1-bp insertions among edited reads", "setting": "Genistein", "result": 0.0866}, {"measurement": "fraction of 1-bp insertions among edited reads", "setting": "[2]", "result": 0.0822}, {"measurement": "fraction of 1-bp insertions among edited reads", "setting": "Mercaptopurine (6-MP)", "result": 0.0946}, {"measurement": "fraction of 1-bp insertions among edited reads", "setting": "[3]", "result": 0.122}]}
{"target": "19.0 (DMSO control at this site: 1-bp insertion 0.121, MH deletion 0.101, edited 0.057) TCTGCAGGGGTCGGAACCCGGGGGCTAGGGCTATCCCGGGGGCTAGGGCTATTAGCGAACC", "values": [{"measurement": "fraction of 1-bp insertions among edited reads", "setting": "Pemetrexed", "result": 0.0345}, {"measurement": "fraction of 1-bp insertions among edited reads", "setting": "[4]", "result": 0.138}, {"measurement": "fraction of 1-bp insertions among edited reads", "setting": "[1]", "result": 0.109}, {"measurement": "fraction of 1-bp insertions among edited reads", "setting": "Kenpaullone", "result": 0.0939}, {"measurement": "fraction of 1-bp insertions among edited reads", "setting": "Genistein", "result": 0.0748}, {"measurement": "fraction of 1-bp insertions among edited reads", "setting": "[2]", "result": 0.0634}, {"measurement": "fraction of 1-bp insertions among edited reads", "setting": "Mercaptopurine (6-MP)", "result": 0.0615}, {"measurement": "fraction of 1-bp insertions among edited reads", "setting": "[3]", "result": 0.104}]}
{"target": "46.0 TTAAGAGCAATGTTCACGCAACTTGAAATTATATCTGTGGTCTTCAAATTGTCTTTTGTCA", "values": [{"measurement": "fraction of 1-bp insertions among edited reads", "setting": "Pemetrexed", "result": 0.309}, {"measurement": "fraction of 1-bp insertions among edited reads", "setting": "[4]", "result": 0.0621}, {"measurement": "fraction of 1-bp insertions among edited reads", "setting": "Genistein", "result": 0.25}, {"measurement": "fraction of 1-bp insertions among edited reads", "setting": "[3]", "result": 0.17}]}
{"target": "34.0 (DMSO control at this site: 1-bp insertion 0.184, MH deletion 0.385, edited 0.103) ATTATAGGACCCTGAGGGAGCAGAGATGTGGGAATGGGGGCCGAGCCAATTGTGATGTAAG", "values": [{"measurement": "fraction of 1-bp insertions among edited reads", "setting": "Pemetrexed", "result": 0.121}, {"measurement": "fraction of 1-bp insertions among edited reads", "setting": "[4]", "result": 0.233}, {"measurement": "fraction of 1-bp insertions among edited reads", "setting": "[1]", "result": 0.211}, {"measurement": "fraction of 1-bp insertions among edited reads", "setting": "Kenpaullone", "result": 0.154}, {"measurement": "fraction of 1-bp insertions among edited reads", "setting": "Genistein", "result": 0.11}, {"measurement": "fraction of 1-bp insertions among edited reads", "setting": "[2]", "result": 0.176}, {"measurement": "fraction of 1-bp insertions among edited reads", "setting": "Mercaptopurine (6-MP)", "result": 0.213}, {"measurement": "fraction of 1-bp insertions among edited reads", "setting": "[3]", "result": 0.2}]}
